Reference: PubChem BioAssay (NCATS)
Inconclusive results are not listed. Activity calls are given as the source filed them. The call rests on the fitted dose curve; in most records, active means well fitted inhibition curve with a large enough effect; inconclusive means small, poorly fitted or top-dose-only effect; inactive means no such curve, though single readings can be large or run the other way.
Potency means the concentration at half of the fitted maximal effect.

Assay: qHTS Screen of the MIPE 4.0 Collection Against Ewings Sarcoma (TC71) (AID 1259253); further: nearly all actives have a fitted effect of over 40% in size
Conditions: TC71 Ewing sarcoma viability, CellTiter-Glo, 48 h; series mostly up to 45.8 µM
Excerpt: There is a large unmet medical need for treatments for Ewing sarcoma, a pediatric sarcoma. We sought to identify compounds that inhibited Ewing sarcoma cells in vitro with the goal to then test promising drugs in two drug combinations in vitro to look for synergistic drug combinations. Promising combinations would then proceed to additional validation, including in vivo testing.
Using the NCATS developed oncology compound library called the Mechanism of Interrogation Plate (MIPE), four Ewing sarcoma cell lines were evaluated (TC32, TC71, RDES, EW8). Compounds, in a 12-point titration series, were incubated with cells for 48 hours and the read out was cell viability (CellTiter-Glo from Promega). These initial experiments were used to select appropriate concentrations of each single agent for subsequent two-drug matrix combinations such that the concentrations in the matrices would span both activity and non-activity.
Cells, in the log phase of growth, were seeded in 5 uL of RPMI plus 5% FBS, […] L-glutamine, 100 U/ml penicillin and 100 ug/ml streptomycin into 1536-well solid-bottom white tissue culture treated Greiner Bio One Plates (789173-F) using a MultiDrop Combi (Thermofisher Scientific) dispenser and a small sterile cassette. One column was media alone to be used as a :"no cells" control. The plates were then covered with sterilized stainless steel gasketed lids from Kalypsys. After allowing cells to attach for 4 hours, 23 nL of test compound or control (negative control DMSO and positive control 9.2 uM Bortezomib-final) were added from a 1536-well polypropylene compound source plate to each well using a 1536 head pin tool from Kalypsys. Cells were then incubated for 48 hours at 37C, 95% relative humidity and 5% CO2. After 48 hours, plates were removed from the incubator and 3 uL of CellTiter-Glo (Promega) was added using an Aurora Flying Reagent Dispenser Bioraptor. Plates were incubated at room temperature for 10 minutes prior to reading the luminescence on the Viewlux (PerkinElmer). The relative luciferase units are used to calculate the percent activity using the activity of DMSO in the cells and no cells columns for normalization of no inhibition and full inhibition respectively.
In the case of `N[C@@H](Cc1ccc(N(CCCl)CCCl)cc1)C(=O)O`, the Potency is reported as 9.35 µM (active).
In the case of `COC[C@@H](NC(C)=O)C(=O)NCc1ccccc1`, the Potency is reported as “inactive”.
For `Cn1cc(C2=C(c3cn(C4CCN(Cc5ccccn5)CC4)c4ccccc34)C(=O)NC2=O)c2ccccc21`, the Potency was 6.62 µM (active).
In the case of `C[C@@H]1O[C@@H](O[C@H]2C[C@@H](O)[C@]3(CO)[C@H]4[C@H](O)C[C@]5(C)[C@@H](C6=CC(=O)OC6)CC[C@]5(O)[C@@H]4CC[C@]3(O)C2)[C@H](O)[C@H](O)[C@H]1O`, the Potency is reported as 0.0418 µM (active).
For `Cc1sc2c(c1C)C(c1ccc(Cl)cc1)=N[C@@H](CC(=O)OC(C)(C)C)c1nnc(C)n1-2`, the Potency was 1.48 µM (active).
In the case of `Cc1cccc(C)c1NC(=O)CN1CCCC1=O`, the Potency is reported as “inactive”.
With `C[C@@H]1[C@@H](C(=O)C[C@H]2O[C@@H]3O[C@]4(C)CC[C@@H]5[C@H](C)CC[C@@H]([C@H]2C)[C@@]35OO4)O[C@@H]2O[C@]3(C)CC[C@H]4[C@H](C)CC[C@@H]1[C@@]24OO3` the Potency was 4.69 µM (active).
In the case of `C#CCN(C)[C@H](C)Cc1ccccc1`, the Potency is reported as “inactive”.
For `CN1CCN(C(=O)O[C@H]2c3nccnc3C(=O)N2c2ccc(Cl)cn2)CC1`, the Potency was “inactive”.
In the case of `CC(O)(CS(=O)(=O)c1ccc(F)cc1)C(=O)Nc1ccc(C#N)c(C(F)(F)F)c1` (stereo not drawn), the Potency is reported as 2.35 µM (active).
In the case of `COc1ccc(C(CN(C)C)C2(O)CCCCC2)cc1` (stereo not drawn), the Potency is reported as “inactive”.
For `COc1ccc(C(=O)c2c(C)n(CCN3CCOCC3)c3ccccc23)cc1`, the Potency was “inactive”.
In the case of `CN(C)[C@@H]1C(=O)C(C(N)=O)=C(O)[C@@]2(O)C(=O)C3=C(O)c4c(O)cccc4[C@@](C)(O)[C@H]3C[C@@H]12`, the Potency is reported as 3.72 µM (active).
In the case of `CN(C)CCN(C)CCc1ccc(Cl)c(Cl)c1`, the Potency is reported as “inactive”.
With `C[C@@H]1[C@@H](CC(C[C@H]2O[C@@H]3O[C@]4(C)CC[C@@H]5[C@H](C)CC[C@@H]([C@H]2C)[C@@]35OO4)C[S+](=O)([O-])c2ccc(COC(=O)N(C)C)cc2)O[C@@H]2O[C@]3(C)CC[C@H]4[C@H](C)CC[C@@H]1[C@@]24OO3` (stereo partly drawn) the Potency was 0.332 µM (active).
For `CNCC(O)c1ccc(O)cc1` (stereo not drawn), the Potency was “inactive”.
In the case of `C=C(C)[C@H]1Cc2c(ccc3c2O[C@@H]2COc4cc(OC)c(OC)cc4[C@@H]2C3=O)O1`, the Potency is reported as 4.69 µM (active).
In the case of `CCCC(C)(COC(N)=O)COC(=O)NC(C)C` (stereo not drawn), the Potency is reported as “inactive”.
In the case of `Fc1ccc(C(OCCN2CCN(CCCc3ccccc3)CC2)c2ccc(F)cc2)cc1`, the Potency is reported as 18.7 µM (active).
In the case of `Cc1cc(SCc2sc(-c3ccc(C(F)(F)F)c(F)c3)nc2C)ccc1OCC(=O)O`, the Potency is reported as 23.5 µM (active).
For `O=c1[nH]c2ccccc2n1CCCN1CCC(n2c(=O)[nH]c3cc(Cl)ccc32)CC1`, the Potency was “inactive”.
In the case of `O=C1CC[C@@]2(O)[C@H]3Cc4ccc(O)c5c4[C@@]2(CCN3CC2CC2)[C@H]1O5`, the Potency is reported as “inactive”.
In the case of `COC1(CS(=O)c2ccccc2)CCN(CCc2c[nH]c3ccc(F)cc23)CC1` (stereo not drawn), the Potency is reported as 5.9 µM (active).
